Screens from PubChem.
This is a sample that favours compounds with a hit; in the whole collection about 7.9% have one here.
HCV inh: HCV inhibition; 340,000 compounds, 3.4% hits; Huh7.5.1 HCVcc-Cre infection, luciferase reporter, 44 h; Potency, µM (titrated, usually from 41.8 µM), inactives show at the top dose activity change, negative = inhibition, actives largely listed as inhibitors; active = well fitted inhibition curve with a large enough effect; inconclusive = small, poorly fitted or top-dose-only effect, or another doubt; inactive = no such curve, though single readings can be large or run the other way; note: potency is the fitted concentration of half-maximal effect
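Antiviral activity was scored by luciferase reporter output from cells infected with HCVcc-Cre (~0.5 moi) in presence of compound, 44 h infection period, cells seeded 1,000/well 4 h prior.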
HCMV inh: inhibitors of human cytomegalovirus; HFF cells, HCMV-luciferase reporter, 72 h; active compounds read low; activity change, negative = inhibition, % at 57.5 µM; 410,000 compounds, 4.5% hits; in the data active = activity change below about -60%; inconclusive = no clear call, values can overlap the other calls; inactive = above about -39%
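Two-dose cell screen: HFF monolayers treated with compounds and infected with luciferase-expressing HCMV at 1 PFU/cell, 72 h at 37C, then lysed for luciferase measurement.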
LASV entry inh: inhibitors of Lassa virus binding or cell entry | Lassa virus pseudotype entry inhibition, cell reporter | Potency, µM (doses to about 37.9 µM), for the others: at the highest dose activity change, negative = inhibition, actives largely listed as inhibitors | 300,000 compounds, 1.2% hits; calls by dose curve; tested in HEK293 cells; note: potency is the fitted concentration of half-maximal effect; nearly all actives have a fitted effect of over 50% in size
FMDV inh: blocks foot and mouth disease virus; FMDV antiviral cell-based qHTS; Potency, µM (top dose mostly 57.9 µM), without a hit: at the top dose activity change, negative = inhibition, actives largely listed as inhibitors; 410,000 compounds, 1.2% hits; AID 1159524; calls by dose curve; tested in HEK293T cells; note: read-out not given here; potency is the fitted concentration of half-maximal effect; nearly all actives have a fitted effect of over 45% in size
Marburg entry inh: inhibitors of Marburg virus binding or cell entry; Marburg virus pseudotyped entry inhibition, cell reporter; 300,000 compounds, 1.8% hits; Potency, µM (doses to about 37.8 µM), without a hit: at the top dose activity change, negative = inhibition, actives largely listed as inhibitors; calls by dose curve; tested in HEK293 cells; note: potency is the fitted concentration of half-maximal effect
* = called active by the depositor; u = inconclusive; x = no result shown; ! = repeats disagree; [ ] = dose if it differs, or a comment. % is set by controls: 0 for no effect and ±100 for the full control effect.

SMILES	HCV inh	HCMV inh	LASV entry inh	FMDV inh	Marburg entry inh
COc1cccc(NC(=O)CCc2c(C)nc3c4cccnc4nn3c2C)c1	x	-27.5	-11.0%[46.1 µM]	-21.8%	-12.8%[46.1 µM]
Cc1ccc(NC(=O)C2(c3ccccc3)CCOCC2)c([N+](=O)[O-])c1	-5.7%	u	0.7%	-9.3%	2.1%
COc1ccc(-c2cc(CNc3nc(NC(C)C)nc4cc(-c5ccccc5)sc34)on2)cc1	x	-99.0*	x	-1.3%	x
c1ccc(-c2noc(-c3ccncc3)n2)nc1	13.5%	15.6	-12.5%	x	u
COc1ccc(N(C)S(=O)(=O)c2cccc(C(=O)Nc3ccc(-n4cnnn4)cc3)c2)cc1	u	u	-17.2%	39.8µM*	u
N#Cc1c(N2CCN(c3ccc([N+](=O)[O-])cc3)CC2)[n+](=O)c2ccc(Cl)cc2n1[O-]	u	4.8	10µM*	u	u
COc1ccc2oc(C(=O)NC3(C)CCS(=O)(=O)C3)c(C)c2c1 (stereo unspecified)	u	-100.9*	27.5%	32.8%	u
COc1ccc(CNc2nc3c(c(=O)n(Cc4ccc(Cl)cc4)c(=O)n3C)n2C)cc1	u	u	u	12.6µM*	u
COc1ccc(-c2cc(NC=O)c3ncc(-c4cccc(C(F)(F)F)c4)n3c2)c(OC)c1	x	89.8	x	u	x
Cc1ccc(NS(=O)(=O)c2ccc(Cl)c(C(=O)Nc3ccccc3-c3nc4ccccc4[nH]3)c2)cc1C	3.55µM*	-84.7*	u	-45.9%	u
Nc1ncnc2c1ncn2[C@@H]1O[C@H](C(=O)NC2CC2)[C@@H](O)[C@H]1O	x	x	x	-14.9%	x
O=[N+]([O-])c1cc(S(=O)(=O)N2CCCC2)ccc1NCCc1ccccc1	14.8%	-29.1	19.1%	-22.7%	7.6%
O=[N+]([O-])c1cc(Cl)cc(C2=NCCN2)c1	8.91µM*	19.9	u	3.9%	u
CC(C)C(=O)Nc1cccc(S(=O)(=O)NC2=NCCC2)c1	x	-2.1	x	-2.2%	x
COc1ccc(C=NNC(=O)CCCC(=O)NN=Cc2ccc(OC)c(O)c2)cc1O	1.5%	-68.8*	0.6%	-15.4%	-2.5%
COc1ccc(C)cc1NC(=O)CSc1nc(=O)n(Cc2ccco2)c2c1CCC2	x	-1.5	7.2%[46.1 µM]	u	x
COC(=O)c1ccc(CSc2nnc3c(n2)[nH]c2ccccc23)cc1	6.8%	u	-1.5%	-11.9%	7.9%[46.1 µM]
CCN(CC)S(=O)(=O)c1cc(NC(=O)c2ccc3c(c2)NC(=O)C(C)S3)ccc1C (stereo unspecified)	3.98µM*	-79.6*	x	25.1µM*	x
O=C(Nc1cc(F)cc(F)c1)c1ccc(NCCCN2CCCCCC2)c([N+](=O)[O-])c1	u	36.1	2.2%	-12.9%	u
Cc1ccc(CNC(=O)Nc2nnc([C@@H]3C[C@H](O)[C@@H](CO)O3)s2)cc1	x	0.0	x	-13.1%	x
O=C(/C=C1\C(=O)Nc2ccccc21)/C=C1\C(=O)Nc2ccccc21	u	-13.9	x	u	x
COC(=O)c1ccc(C2c3c(oc4ccc(C)cc4c3=O)C(=O)N2Cc2ccc3c(c2)OCO3)cc1 (stereo unspecified)	x	-109.5*	11.9%[46.1 µM]	9.0%	-2.9%[46.1 µM]
CCOC(=O)N1CCN(C(=O)c2ccccc2NC(=O)c2ccc(C(C)(C)C)cc2)CC1	22.1%	u	1.9%	-4.6%	-6.4%
O=C(NCCOc1ccc(Cl)cc1)c1cccc(S(=O)(=O)N2CCCC2)c1	15.8µM*	-68.3*	x	u	x
Cc1ccccc1NC(=O)c1c(NC(=O)c2ccccc2)sc2c1CCC2	x	21.1	16.4%[46.1 µM]	-7.1%	x
SMILES	HCV inh	HCMV inh	LASV entry inh	FMDV inh	Marburg entry inh
COc1ccc(C2(O)CCN(C(=O)NC3CCCCC3)CC2)cc1	11.4%	8.3	-6.5%	4.8%	3.66µM*
CCOc1ccc(-n2c(C)nc3cc(C(=O)NCc4ccc(C)cc4)ccc32)cc1	x	-36.1	u	1.1%	x
CCN(C(=O)c1cccs1)c1nnc(-c2ccncc2)s1	-0.1%	-64.6*	-8.4%	10.7%	-19.2%[46.1 µM]
CN1CCC(n2cnc(-c3ccc(F)cc3)c2-c2ccnc(Nc3ccccc3)n2)CC1	x	x	15.8µM*	x	x
C1CCC(C(CC2CCCCN2)C2CCCCC2)CC1 (stereo unspecified)	u	-99.0*!	18.4µM*	-24.8%	u
COc1ccc(C(OCC(O)CNC(C)c2ccccc2)c2ccc(OC)cc2)cc1 (stereo unspecified)	-26.4%	-22.0	u	4.0%	3.55µM*
COc1ccc(OC)c2sc(NC(=O)CCSc3ccccc3)nc12	10µM*	-20.2	x	-24.7%	x
CCOc1ccc(CCNC(=O)Cn2nc(C)n3c(cc4occc43)c2=O)cc1OCC	x	-1.0	-2.1%[46.1 µM]	-4.2%	-2.2%[46.1 µM]
Cc1ccc(S(=O)(=O)N(C)C)cc1NC(=S)N1CCN(Cc2ccc3c(c2)OCO3)CC1	12.6µM*	u	x	u	x
CCC1CCCCN1CCCNC(=O)c1cc2c(Cl)nc3ccc(C)cc3c2s1 (stereo unspecified)	x	-106.2*	u	-19.9%	u
COC(=O)C1CN(C(=O)COc2ccc(Cl)cc2C)c2ccccc2O1 (stereo unspecified)	5.1%	-61.0*	19.5%[46.1 µM]	3.2%	15.1%[46.1 µM]
CCCCc1c(C)nc2c(OC)cccc2c1SCC(=O)O	7.3%	0.0	18.9%[46.1 µM]	-14.8%	0.6%[46.1 µM]
CC1CCc2nc(NC(=O)c3ccc(S(=O)(=O)N4CCCc5ccccc54)cc3)sc2C1 (stereo unspecified)	u	-87.0*	-19.0%	u	u
Cc1ccc(S(=O)(=O)CC(=O)N2CCN(c3ccc(F)cc3)CC2)cc1	7.1%	u	u	-9.4%	0.3%[46.1 µM]
COc1ccc(NCc2cccn2-c2nnc(N3CCCCCC3)s2)cc1	x	-31.8	24.4%[46.1 µM]	-20.4%	x
Cc1nc(SCC(=O)Nc2ccc(Br)cc2)[nH]c(=O)c1Cc1ccccc1	x	4.4	2.0%[46.1 µM]	-23.2%	2.5%[46.1 µM]
COc1ccc(C(=O)NC2CCCc3ccccc32)cc1 (stereo unspecified)	-9.1%	-70.4*	-7.1%	20.5%	u
CC(C)(C)C(=O)CSc1nc2c(c(-c3cccs3)c1C#N)CCC2	u	-36.9	-2.5%	13.4%	-1.0%
O=C(COc1ccccc1Cl)Nc1nc2c(s1)CCCC2	x	-24.7	u	38.9%	u
O=C(NCCc1ccccc1)C1CCC(=O)N(Cc2cccc(C(F)(F)F)c2)C1 (stereo unspecified)	11.3%	55.6	-10.4%	-5.1%	-21.6%
C=C(C)C1Cc2c(ccc(C(=O)O)c2O)O1 (stereo unspecified)	x	x	x	-10.2%	x
Cn1c(=O)c2c(SCC(=O)Nc3ccc4c(c3)OCCO4)nc(CC(C)(C)C)nc2n(C)c1=O	-0.8%	-64.0*	x	-28.7%	x
CCC(=O)Nc1nc(CC(=O)Nc2ccccc2OC)cs1	2.2%	15.3	-1.1%	-20.4%	3.1%
CCOc1cc(C=O)c(Br)cc1OC1CCCC1	-26.1%	-62.0*	u	-29.8%	0.4%
